Assay results reported in PubChem BioAssay AID492952 (Southern Research Specialized Biocontainment Screening …, 2010).
In all, about 2,300 compounds went through this assay and about 1,500 (65%) were called active. The rule behind the calls is not given here. So high a share suggests a set chosen from earlier hits. Some of the results follow. Entries with a potency or affinity are not part of this list.

assay: replicating M. tuberculosis growth inhibition, dose response, non-replicating M. tuberculosis project, H37Rv (AID 492952); details: series mostly up to 50 µM; inhibition: at the top concentration;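 note: Mycobacterium tuberculosis grown in culture; growth inhibition read after a week of incubation; 0% = bacteria alone untreated and 100% = bacteria with high antibiotic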

| Compound | inhibition |
| --- | --- |
| CCc1ccc(N=CC2=C(O)CC(c3ccco3)CC2=O)cc1 (stereo not given) | 3% (inactive) |
| CC(=O)N(c1nnc(-c2ccc(C)cc2)s1)C1CCCC1 | 20.1% (inactive) |
| O=C(NCCC1=CCCCC1)c1ccc(F)cc1 | -3.67% (inactive) |
| O=C(NCCC1=CCCCC1)c1ccc(Br)o1 | -0.64% (inactive) |
| COc1ccccc1-c1nnc(-c2ccc(C)cc2)o1 | 7.38% (inactive) |
| COc1ccccc1-c1cc(SC)c(C#N)c(=O)o1 | -0.91% (inactive) |
| O=C(COC(=O)c1cccc(C(F)(F)F)c1)NCc1ccccc1 | -2.81% (inactive) |
| FC(F)(F)c1ccc(NCCc2ccccc2)nc1 | -0.21% (inactive) |
| CCOC(=O)Cc1csc(NC(=O)COc2ccc3c(c2)CCC3)n1 | 0.53% (inactive) |
| O=C(CNC(=O)c1ccc(Br)cc1)c1ccc(Br)cc1 | 23.6% (inactive) |
| Nc1nnc(SCCCC(=O)c2ccc(Br)cc2)s1 | 5.18% (inactive) |
| Cc1cccc(C)c1NC(=O)c1sc(N)nc1-c1ccccc1 | -4.98% (inactive) |
| Cc1ccc(C(=O)N/N=C\c2ccc[nH]2)cn1 | -5.12% (inactive) |
| COc1cccc(/C=N/N2C(=O)CSC2=S)c1O | -2.68% (inactive) |
| O=C(N/N=C\c1ccco1)c1cncc(Br)c1 | 16.6% (inactive) |
| Cc1ccc(C(=O)c2cncc(Br)c2)cc1 | -7.1% (inactive) |
| Nn1c(SCCOc2ccc(Cl)cc2)nnc1-c1cccnc1 | -2.3% (inactive) |
| CSCCC(=O)N1CCCC(N2CCN(c3cccc(C(F)(F)F)c3)CC2)C1 (stereo not given) | 4.08% (inactive) |
| COC(=O)c1ccc(CO/N=C/c2ccc(OC)cc2)o1 | 4.34% (inactive) |
| CCCNC(=O)c1ccc(COc2ccc(C)cc2)o1 | 1.85% (inactive) |
| Cc1cccc2c(CC(=O)O)noc12 | 1.24% (inactive) |
| O=C(NNc1ccc([N+](=O)[O-])cc1)c1ccccc1Cl | 3.86% (inactive) |
| CC1(C)CC(=O)c2cc(C(=O)NNc3ccccc3)c(=O)n(-c3ccccc3)c2C1 | 14.9% (inactive) |
| Clc1ccc2c(N3CCCC3)ccnc2c1 | -0.83% (inactive) |

| Compound | inhibition |
| --- | --- |
| Cc1ccc(O)c(C(=O)c2cc(C#N)c(=O)n(-c3nccs3)c2)c1 | 4.6% (inactive) |
| Cn1c(=O)c2c(=O)cc(NNC(=O)CC#N)[nH]c2n(C)c1=O | 3.96% (inactive) |
| Cc1ccc(/C=C2\SC(=S)N(C3CCS(=O)(=O)C3)C2=O)o1 (stereo not given) | -0.18% (inactive) |
| O=C(COC(=O)c1cccs1)NCCC1=CCCCC1 | 1.34% (inactive) |
| Cc1ccsc1C(=O)OCC(=O)NCCC1=CCCCC1 | 2.87% (inactive) |
| Cc1ccc(N=N/C(=C\O)C(=O)c2ccncc2)cc1 | 3.09% (inactive) |
| O=C(c1ccc(Cl)cc1)c1nnc(-c2ccncc2)o1 | -4.56% (inactive) |
| O=C(Nc1nnc(-c2ccc(Cl)cc2)o1)c1cccc(N2C(=O)CCC2=O)c1 | -1.86% (inactive) |
| FC(F)(F)c1ccc(-c2nnc(-c3cccnc3)o2)cc1 | 5.31% (inactive) |
| CC1(c2nnc(-c3ccccc3)o2)CC(c2ccc(Cl)cc2)=NO1 (stereo not given) | -7% (inactive) |
| CCOc1ccc(CC(=O)N2N=C(C)CC2(O)C(F)(F)F)cc1 (stereo not given) | -10.6% (inactive) |
| CC1=NN(C(=O)COc2ccccc2)C(O)(c2ccccc2)C1 (stereo not given) | 2.02% (inactive) |
| Cc1nn(C)cc1/C=N/NC(=O)c1sc2ccccc2c1Cl | 2.4% (inactive) |
| Nc1nonc1C(=O)NCCN=Cc1cc(Cc2ccccc2)cc(Br)c1O | -2.49% (inactive) |
| Cc1occc1C(=O)N/N=C/c1ccc[nH]1 | 4.32% (inactive) |
| Cc1cc(C(=O)N/N=C/C=C/c2ccccc2)c(C)o1 | 1.97% (inactive) |
| O=C1/C(=C/c2ccco2)CCC1C1CCCC1 (stereo not given) | -2.45% (inactive) |
| Cc1cccc2nc(-c3cccnc3)c(NCCC(C)C)n12 | 5.38% (inactive) |
| CC1=NN(C(=O)c2ccc(C)o2)C(O)(c2ccccc2)C1 (stereo not given) | 20.8% (inactive) |
| Cc1ccc2nc3c(c(N)c2c1)CCN3c1ccccc1 | 11.9% (inactive) |
| CCc1ccc(OCC(=O)c2c(O)c3ccccc3oc2=O)cc1 | 4.28% (inactive) |
| O=C(CCC1CCCCC1)NCc1cccs1 | 4.16% (inactive) |
| C=CCN=C1SC(CC)C(=O)N1S(=O)(=O)c1ccc(C)cc1 (stereo not given) | -2.98% (inactive) |
| O=C(O)c1ccc(CN2C(=O)CSC2=S)cc1 | 10.6% (inactive) |

| Compound | inhibition |
| --- | --- |
| COc1ccc(CN=C2NN=C(c3ccc(Cl)cc3)CS2)cc1 | 0.54% (inactive) |
| c1ccc(Cn2c(SCCN3CCOCC3)nnc2-c2cccnc2)cc1 | 1.98% (inactive) |
| CN(C)CCN1C(=O)c2oc3ccccc3c(=O)c2C1c1cccc(Br)c1 (stereo not given) | -0.37% (inactive) |
| CC12CC3CC(C)(C1)CC(C(=O)N1CCCC1)(C3)C2 | 0.71% (inactive) |
| Cc1ccc(NC(=O)COc2ccccc2)cc1Cl | 20.7% (inactive) |
| Cc1ccc(NC(=O)CNc2ccc(OC(C)C)cc2)cc1 | -2.71% (inactive) |
| CNCc1ccccc1Sc1cc(O)ccc1O | 15.4% (inactive) |
| CC1(C)CC(=O)C2=C(C1)OC(N)=C(C#N)C2C#Cc1ccccc1 (stereo not given) | -5.98% (inactive) |
| CCOC(=O)Cc1ccc(NCc2ccc(Cl)cc2)cc1 | -6.08% (inactive) |
| CC1=NN(C(=O)COc2ccccc2C)C(O)(c2ccc(Cl)cc2)C1 (stereo not given) | 1.65% (inactive) |
| Cc1ccccc1OCCC(=O)OCC(=O)NNC(=O)c1cccs1 | -2.54% (inactive) |
| Cc1ccc2c(c1)C(=O)C(=O)N2CCCOc1ccccc1 | 4.43% (inactive) |
| CC1=CC(C)(C)Nc2ccc(OC(=O)CN3C(=O)c4ccccc4C3=O)cc21 | 17.5% (inactive) |
| N=c1oc2ccccc2cc1C(=O)Nc1ccccc1 | 3.3% (inactive) |
| c1ccc(OCc2nnc3sc(-c4cccs4)nn23)cc1 | -2.99% (inactive) |
| O=c1[nH][nH]c(-c2ccccc2O)c1C(C[N+](=O)[O-])c1cccc(Cl)c1 (stereo not given) | -6.66% (inactive) |
| Clc1ccc(OC2CCN(Cc3nc(CC4CC4)no3)CC2)cc1 | 1.15% (inactive) |
| CCOc1ccc(OCC(=O)OCc2cc(=O)n3cc(Br)ccc3n2)cc1 | 4.47% (inactive) |
| CCOC(=O)Cn1nc(/C=C/c2ccccc2)ccc1=O | 2.31% (inactive) |
| COc1ccc(-c2nnn(Cc3ccccc3)n2)cc1 | 0.99% (inactive) |
| O=C(CNC(=O)c1ccccc1)OC1CCCCC1 | -2.69% (inactive) |
| O=C1CC(Sc2ncccn2)C(=O)N1c1ccccc1C(F)(F)F (stereo not given) | -2.38% (inactive) |
